According to the supplement of paper PMC11417369:
Whole data set: some 25,000 sequences, median “ln(normalized median fluorescence intensity)” near 6.7, cut for the highest 2% near 10. The full list was thinned out, with the highest values kept by preference.

What follows are sequences tested on PfHDP1 homeodomain (GST-tagged) (assay: gcPBM binding intensity (ln(normalized median fluorescence intensity)); higher = stronger DNA binding).
Outline: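 Binding intensity is defined as the maximum Masliner-normalised natural-log median intensity across replicate spots for either probe orientation. It was measured on an Agilent 4 × 180k array of primer-extended double-stranded 36-bp intergenic genomic probes and negative controls, to which GST-tagged P. falciparum DNA-binding domains made in E. coli were applied for 1 h in 1× PBS with 1% milk, 0.2 mg/ml BSA, 0.5% salmon testes DNA and 0.03% Triton X-100. Detection was by Alexa488 anti-GST antibody and scanning at 488 nm.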

Sequence	gcPBM binding intensity (ln)
CCCACATAAAAAAATAAACACACATATGTATATATA [CACACA_site9040]	7.07
TATGTATTTTTATGCACACATGCGTGGCTTATATAA [CACACA_site387]	10.5
TAAGAATAATGACATAGTACAATTTAATAGATCTAA [XGTACX_site3670]	6.01
AAAATTAACGAGTGCACACATATTTAGATAAAATAC [CACACA_site2936]	11.3
CATATTTATAAATATAAACACACAACATTATATGCA [CACACA_site9065]	6.82
TATCTCTCTTTCTGCTGTACATAAAAATTATATAAT [XGTACX_site5961]	7.19
TTGAACCTGATAAATACACACAATATAGATTTTTTT [CACACA_site7091]	6.48
TATATATAATTTTATACATGCACATATTATATATAT [TGCATGCA_site1036]	8.4
TTTTATATTTTATGCACACTTATAAGAAATATGTAC [CACACA_site3040]	10.6
ATGTCAAATTTTTGTGCACACATATATAGTTATTAT [CACACA_site2242]	11.4
TTTTTTTTTTTTAATACACACATATTTATATTTATT [CACACA_site7802]	6.63
AAAAATATTAAAAGGCGTACAATACCTGTATGCAAC [XGTACX_site6069]	6.12
ATATTATATATATGTGCACACAAAAGATATATATAT [CACACA_site2125]	10.5
AAAATGAAGAAGTGCACACATATATATATTTATATA [CACACA_site507]	9.11
ATATAATCTGAGTGCACACAAATAAATAAACATACA [CACACA_site422]	10.2
ATATATATATATATTACACACATGTGCAATTAAAAT [CACACA_site1778]	10.7
CAAAACAAAGTTGCCGCACACAGATACGCACCCAAG [CACACA_site3455]	7.09
TTTAAATTTTAATATGCACACAAAATGTTATATTAA [CACACA_site8015]	9.9
AATAATGTATAATGATGTACAAAAAAGGAAGACATA [XGTACX_site2474]	7.43

Sequence	gcPBM binding intensity (ln)
TAGAATGTATGTAGTGCACACCTCTATAATATATTA [CACACA_site1873]	10.5
AAAAATATAAAAATAGCACACATATATACATATATA [CACACA_site7901]	6.67
ATGCATACACTTATATGTACACATTTACATATTATT [XGTACX_site2841]	6.93
TATCTGTATTTATTCACACATATAAAATATAATTAA [CACACA_site5560]	6.36
CTTTCTTATTTGAACGCATGCATTTGTACCTTTTAT [TGCATGCA_site671]	6.85
ATAAAATATATATATATAAAAATAAATACATAAATA [GTGCAC_negctrl_site157]	6.31
AGAACTTTTAATGGATGTACAGTTATTTTATTATTT [XGTACX_site6226]	6.12
ACACATACACATTAGGTGCATATATTTCAATATTAC [GTGCAC_site9423]	9.83
TATTTGAAAGCCAATTGTACTTTAGTTTTTGAAACA [XGTACX_site5542]	5.98
AAATAAAATCATAATGTGCGCATATAAATTTGTAGG [GTGCAC_site9662]	8.1
TTTCTTTTTAAATATATACACACCGTGGGTACATAT [CACACA_site9102]	6.81
TAATATTACATTTATTGTACTTTGTTTTTATTTTAT [XGTACX_site1605]	6.27
ATTATGCACCAACACACACACACACCCCTAAAAAAT [CACACA_site2568]	11.5
TATTTTGAAAAAGTTGCACACAAAATTTAAAAAAAA [CACACA_site8470]	9.29
TTATAAAAATAATATCGTACAAATGACATAGATGAA [XGTACX_site2570]	6.6
AAAAAAATGAAGAAATGTACAAATTTCATTAATTTT [XGTACX_site354]	6.05
AAAATATTCACGTGTACATATATATATATATATTAT [TGCATGCA_negctrl_site192]	6.96
TTTTTTATTGTGATACGTATATTATTTTATGATTAA [GTGCAC_negctrl_site202]	6.82
ACCCTCATATTATAGACACACACAAAAAAAATAAAA [CACACA_site7941]	6.66

Sequence	gcPBM binding intensity (ln)
TTTTTTATTTTGTGCACACACATAAAAATATATATA [CACACA_site761]	11.4
ATATTATCCCTATTTGCACACAAGAGTAATTTTTTA [CACACA_site3908]	10.4
AGAGAGATGACAAAAAGATGAATAACGTTAAGGGAT [XGTACX_negctrl_site120]	7.4
ATTGTATCTGTATATGCACACAATATCTGTACTTCT [CACACA_site5445]	10.1
TATATAGATATGATAGTGCATTTTTAGAAAACATAA [GTGCAC_site9962]	7.95
ATTGGGTACAAATACACACACATATAAATATTAATA [CACACA_site7173]	6.68
AATAATATTTATTTTTGTACATATGTGCATTATAAA [XGTACX_site3682]	11.2
TATTGTATTTCATATTGTACTAAAAAAAAAAAAAAG [XGTACX_site6694]	6.24
GTATAATTATGTGCACGTACATATTTTATTATATAT [XGTACX_site8586]	10.9
TGAAATTTGTTATATGCATGTAAAATATTACGACGA [TGCATGCA_site201]	6.59
ATATATATATATATATGTACATATTTTTAATTATAA [XGTACX_site7444]	9.45
GAACAATATATTTGCACACAAAAAATATATATTTAT [CACACA_site3317]	10.7
TGAATATTTATACATGCACACTAAAATAAAGAATCT [CACACA_site5351]	8.07
TATGTATATATTTGTGCACACCAAAGTTTGATTTTA [CACACA_site1861]	11.4
TTTGTTCATATTATTGTGCACTTAAACGTAACAAAA [GTGCAC_site9505]	10.1
TTAAAAAAATTAATATGTACATATATTTATATATAT [XGTACX_site5317]	6.54
ATTATATACATATATGCACACAAAAAAATATATATT [CACACA_site8508]	9.93
ATATAATATTTATATGCACACTTTTCTATATATAAG [CACACA_site6100]	8.84
